Inconclusive results are not listed. Activity calls are given as the source filed them. Calls come from the whole dose curve; as a rule, active = well fitted inhibition curve with a large enough effect; inconclusive = small, poorly fitted or top-dose-only effect; inactive = flat fitted curve, though single readings scatter.
Experiments:
Assay in all cases: qHTS profiling for inhibitors of Plasmodium falciparum proliferation (AID 504749); note: nearly all actives have a fitted effect of over 60% in size
Settings in all cases: P. falciparum in erythrocytes, SYBR Green DNA, 72 h; series mostly up to 28.7 µM
CP250 = system: CP250
How it was run: (§1)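 P. falciparum-infected erythrocytes (0.3% parasitemia, 2.5% hematocrit final) were exposed to compounds for 72 h at 37 C in 5% CO2, then lysed with SYBR Green buffer overnight at room temperature; parasite DNA fluorescence was normalized to artemisinin and DMSO controls.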

CP252 = system: CP252
How it was run: as §1

CP256 = system: CP256
How it was run: as §1

CP260 = system: CP260
How it was run: as §1

CP262 = system: CP262
How it was run: as §1

CP265 = system: CP265
How it was run: as §1

CP266 = system: CP266
How it was run: as §1

CP268 = system: CP268
How it was run: as §1

CP269 = system: CP269
How it was run: as §1

CP286 = system: CP286
How it was run: as §1

CP291 = system: CP291
How it was run: as §1

CP297 = system: CP297
How it was run: as §1

CP305 = system: CP305
How it was run: as §1

CP315 = system: CP315
How it was run: as §1

CP325 = system: CP325
How it was run: as §1

CP329 = system: CP329
How it was run: as §1

CP335 = system: CP335
How it was run: as §1

DFO2036 = system: DFO2036
How it was run: as §1

DIV14 = system: DIV14
How it was run: as §1

DIV17 = system: DIV17
How it was run: as §1

Measured: Potency
Potency is the fitted concentration of half-maximal effect.

CC(=O)Oc1cccc2c1C(=O)c1c(OC(C)=O)cc(C(=O)O)cc1C2=O
inactive: all assays above

CCCCCCCCCCCCCCCCCC(=O)OCC(C)O (stereo not given)
inactive: all assays above

OC[C@H]1O[C@@H]2O[C@H]3[C@H](O)[C@@H](O)[C@@H](O[C@H]4[C@H](O)[C@@H](O)[C@@H](O[C@H]5[C@H](O)[C@@H](O)[C@@H](O[C@H]6[C@H](O)[C@@H](O)[C@@H](O[C@H]7[C@H](O)[C@@H](O)[C@@H](O[C@H]1[C@H](O)[C@H]2O)O[C@@H]7CO)O[C@@H]6CO)O[C@@H]5CO)O[C@@H]4CO)O[C@@H]3CO
inactive: all assays above

CC(=O)Nc1ccc(OC(C)=O)cc1
inactive: all assays above

CC1=CCC2CC1C2(C)C (stereo not given)
inactive: all assays above

CN=C1C=CC(=C(c2ccc(N(C)C)cc2)c2ccc(N(C)C)cc2)C=C1
active: CP250 562 nM | CP252 398 nM | CP256 355 nM | CP260 224 nM | CP262 757 nM | CP265 794 nM | CP266 1070 nM | CP268 1690 nM | CP269 849 nM | CP286 199 nM | CP291 1070 nM | CP297 1070 nM | CP305 953 nM | CP315 1070 nM | CP325 953 nM | CP329 757 nM | CP335 301 nM | DFO2036 398 nM | DIV14 1510 nM | DIV17 1510 nM

CC(C)(C)CC(C)(C)c1cc(Cc2cc(C(C)(C)CC(C)(C)C)cc(-n3nc4ccccc4n3)c2O)c(O)c(-n2nc3ccccc3n2)c1
inactive: all assays above

OCl
inactive: all assays above

CC(C)c1ncc([N+](=O)[O-])n1C
inactive: all assays above

C=CCCCCCCCCC(=O)OC
inactive: all assays above

Cc1ccccn1
inactive: all assays above

CC12CCC(C1)C(C)(C)C2=O (stereo not given)
inactive: all assays above

OCC1(CO)COC(C(Cl)(Cl)Cl)OC1
inactive: all assays above

OC/C=C/c1ccccc1
inactive: all assays above

CCCC(=O)O
inactive: all assays above

O=C(O)C1=C(CSc2nnnn2CS(=O)(=O)O)CS[C@@H]2[C@H](NC(=O)[C@H](O)c3ccccc3)C(=O)N12
inactive: all assays above

NC(=O)C1c2ccccc2CCc2ccccc21
inactive: all assays above

O=C(O)/C=C/c1ccccc1
inactive: all assays above

CCCCCCCCCCCCCCCCCC[N+](C)(C)CCC[Si](OC)(OC)OC
inactive: all assays above

COc1ccc(-c2noc(CC(=O)O)c2-c2ccc(OC)cc2)cc1
inactive: all assays above

CC(=O)N[C@@H]1C(O[C@H]2O[C@H](C(=O)O)C(O)[C@H](O)[C@H]2O)[C@H](O)[C@@H](CO)O[C@H]1O[C@@H]1C(C(=O)O)O[C@@H](O[C@H]2[C@H](O)[C@@H](CO)OC(O)[C@@H]2NC(C)=O)[C@H](O)[C@H]1O (stereo not given in full)
inactive: all assays above

C[Se]CC[C@H](N)C(=O)O
inactive: all assays above

CCCCCCCCCC(=O)NO
inactive: all assays above

OB(O)O
inactive: all assays above

FC(F)(F)C(F)(F)C(F)(F)C(F)(F)C(F)(F)C(F)(F)F
inactive: all assays above

C[C@H](CCC(=O)O)[C@H]1CC[C@H]2[C@@H]3CC[C@@H]4C[C@H](O)CC[C@]4(C)[C@H]3C[C@H](O)[C@]12C
inactive: all assays above

O=C(NCCNCC(O)COc1ccc(O)cc1)N1CCOCC1 (stereo not given)
inactive: all assays above
